According to PubChem BioAssay:
Calls of active or inactive are those of the source. Unless noted, no rule for the calls is given here.

Experiments:
[1] = resazurin metabolic signal in HepG2 cells – cell-based, resazurin fluorescence, 24 h, PK04 Diversity Set, profiling panel (AID 1172); conditions: HepG2 viability, higher = more signal
[2] = budding yeast growth changes without added modifier – OD600, strain BY4716, 24 h, basal condition, primary screen (AID 1173); conditions: S. cerevisiae BY4716 growth, OD600, 24 h; higher = more signal, called active from +8 up or from −8 down
[3] = viability profiling in MM1S myeloma cells – cell-based, resazurin fluorescence, basal, 24 h, PK04 Diversity Set, profiling panel (AID 1174); conditions: higher = more signal, called active from +8 up or from −8 down;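 also: MM1S multiple myeloma cell line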
[4] = target: Dihydroorotate dehydrogenase (quinone), mitochondrial (Plasmodium falciparum (isolate 3D7)) (UniProt Q08210); assay: inhibition of P. falciparum DHODH – biochemical, C-terminal His tag, absorbance 600 nm, primary screen (AID 1175); conditions: PfDHODH enzyme, DCIP absorbance 600 nm; higher = more signal, called active from +8 up or from −8 down;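 also: recombinant parasite enzyme with a five histidine tag at its C terminus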
Chain of Dihydroorotate dehydrogenase (quinone), mitochondrial (Plasmodium falciparum (isolate 3D7)) (Q08210 whole entry, looked up): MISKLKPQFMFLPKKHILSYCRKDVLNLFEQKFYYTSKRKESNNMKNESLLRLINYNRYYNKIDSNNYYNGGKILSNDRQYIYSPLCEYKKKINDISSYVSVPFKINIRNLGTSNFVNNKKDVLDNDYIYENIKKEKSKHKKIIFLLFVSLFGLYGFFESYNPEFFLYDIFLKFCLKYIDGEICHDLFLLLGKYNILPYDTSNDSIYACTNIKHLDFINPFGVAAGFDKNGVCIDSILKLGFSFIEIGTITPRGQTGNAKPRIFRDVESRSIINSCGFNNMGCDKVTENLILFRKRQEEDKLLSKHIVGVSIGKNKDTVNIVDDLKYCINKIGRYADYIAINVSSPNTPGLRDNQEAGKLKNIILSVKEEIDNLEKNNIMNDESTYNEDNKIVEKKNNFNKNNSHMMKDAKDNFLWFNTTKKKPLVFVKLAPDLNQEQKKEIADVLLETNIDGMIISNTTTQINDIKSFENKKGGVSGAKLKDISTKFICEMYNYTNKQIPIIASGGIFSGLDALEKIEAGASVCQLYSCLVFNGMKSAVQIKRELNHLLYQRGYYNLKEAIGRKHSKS

[5] = inhibition of PAO1 biofilm formation – strain PAO1, LB-PBS medium, absorbance 600 nm, primary screen (AID 1176); conditions: P. aeruginosa PAO1 growth/biofilm, A600, 12 h; higher = more signal
[6] = growth modulation of vineyard yeast isolate – strain RM11-1a, OD600, basal, 24 h, primary screen (AID 1177);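 also: cultures grown under basal conditions with no added stressor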; conditions: S. cerevisiae RM11-1a growth, OD600, 24 h; higher = more signal, called active from +8 up or from −8 down
[7] = growth of efflux-deficient E. coli DRC39 – strain DRC39, OD650, 24 h, E. coli filamentation inducers, primary screen (AID 1178);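 also: growth measured as culture turbidity by optical density at 650 nm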; conditions: E. coli DRC39 acrAB, higher = more signal, called active from +8 up or from −8 down
[8] = growth of efflux-deficient E. coli DRC39 – strain DRC39, OD650, 48 h, E. coli filamentation inducers, primary screen (AID 1179);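 also: screen aims at cell division blockers that make cells filament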; conditions: E. coli DRC39 delta-acrAB growth, higher = more signal, called active from +8 up or from −8 down
[9] = viability profiling in RPMI8226 myeloma cells – cell-based, resazurin fluorescence, basal, 24 h, PK04 Diversity Set, profiling panel (AID 1180); conditions: higher = more signal;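 also: RPMI8826 multiple myeloma cell line at 5000 cells per well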
[10] = target: E3 ubiquitin-protein ligase XIAP (Homo sapiens) (UniProt P98170); assay: small molecules binding XIAP protein – biophysical, small-molecule microarray, fluorescence 635 nm, primary screen (AID 1181); conditions: higher = more signal;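 also: score merges 667 nm emission and signal to noise over triplicate slides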
Chain of E3 ubiquitin-protein ligase XIAP (Homo sapiens) (P98170 whole entry, looked up, the tested form may be a part): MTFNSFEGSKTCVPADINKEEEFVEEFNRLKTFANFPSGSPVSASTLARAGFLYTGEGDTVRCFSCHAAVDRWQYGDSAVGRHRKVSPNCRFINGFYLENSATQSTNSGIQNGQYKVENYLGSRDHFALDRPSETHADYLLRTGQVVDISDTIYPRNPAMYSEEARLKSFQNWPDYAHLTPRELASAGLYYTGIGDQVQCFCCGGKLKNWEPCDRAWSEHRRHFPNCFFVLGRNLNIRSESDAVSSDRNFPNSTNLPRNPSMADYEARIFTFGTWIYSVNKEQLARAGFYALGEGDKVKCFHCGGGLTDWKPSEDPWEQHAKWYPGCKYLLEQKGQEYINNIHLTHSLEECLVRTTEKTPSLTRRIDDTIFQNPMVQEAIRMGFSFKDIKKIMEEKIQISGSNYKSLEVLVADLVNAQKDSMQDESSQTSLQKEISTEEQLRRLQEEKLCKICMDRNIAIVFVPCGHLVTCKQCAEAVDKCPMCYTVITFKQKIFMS

[11] = tested on: XIP peptide (Xip251-270) binding; assay: XIP fragment 251-270 binding compounds – biochemical, small-molecule microarray, fluorescence 635/667 nm, 0.1 µg/mL protein, primary screen (AID 1182); conditions: fluorescent protein binding, 635 nm, higher = more signal, called active from +8 up or from −8 down
[12] = tested on: XIP peptide (Xip251-270); assay: compounds binding XIP fragment 251-270 – biochemical, small-molecule microarray, fluorescence 635/667 nm, 0.5 µg/mL protein, primary screen (AID 1183); conditions: fluorescence 635 nm, higher = more signal
[13] = blood-stage malaria parasite viability loss – strain 3D7, DAPI fluorescence, 100 nL, primary screen (AID 1184);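 also: parasites grown inside human red blood cells in medium with human serum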; conditions: P. falciparum 3D7 growth, 3 d, higher = more signal
[14] = target: Homeobox protein Hox-A13 (Mus musculus) (UniProt Q62424); assay: disruptors of Hoxa13 oligonucleotide interaction – biochemical, fluorescence polarization, labeled oligonucleotide, primary screen (AID 1185); conditions: Hoxa13:DNA binding, 15 min, higher = more signal, called active from +8 up or from −8 down
Chain of Homeobox protein Hox-A13 (Mus musculus) (Q62424 whole entry, looked up): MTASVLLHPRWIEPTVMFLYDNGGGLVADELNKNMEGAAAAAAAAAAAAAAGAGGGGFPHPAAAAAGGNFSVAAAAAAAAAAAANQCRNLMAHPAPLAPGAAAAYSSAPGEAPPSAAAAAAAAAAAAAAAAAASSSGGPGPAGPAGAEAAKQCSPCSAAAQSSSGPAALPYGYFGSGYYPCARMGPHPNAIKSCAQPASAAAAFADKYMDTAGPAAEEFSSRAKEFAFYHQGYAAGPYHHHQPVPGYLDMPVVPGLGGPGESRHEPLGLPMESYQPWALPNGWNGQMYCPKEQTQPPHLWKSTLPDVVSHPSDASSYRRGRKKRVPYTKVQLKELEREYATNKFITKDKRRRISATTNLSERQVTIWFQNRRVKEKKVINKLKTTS

[15] = blockers of DNA damage checkpoint Chk1 activation – imaging, HeLa, hydroxyurea, phospho-Chk1 antibody, percent positive cells, primary screen (AID 1186); conditions: hydroxyurea-induced phospho-Chk1 immunofluorescence imaging, higher = more signal
[16] = blockers of DNA damage checkpoint Chk1 activation – imaging, HeLa, hydroxyurea, phospho-Chk1 nuclear intensity, primary screen (AID 1187); conditions: hydroxyurea-induced phospho-Chk1 immunofluorescence imaging, higher = more signal

Structure (SMILES)	z-score [1]	z-score [2]	z-score [3]	composite z-score [4]	z-score [5]	z-score [6]	z-score [7]	z-score [8]	z-score [9]	composite z-score [10]	composite z-score [11]	composite z-score [12]	z-score [13]	z-score [14]	z-score [15]	z-score [16]
CCOC(=O)C1=CCC(c2cc3ccccc3[nH]2)NC1 (stereo not drawn)	-0.309	-3.2 (inactive)	-0.79 (inactive)	-0.0148 (inactive)	0.0083 (inactive)	-0.194 (inactive)	-0.303 (inactive)	-0.391 (inactive)	-0.613	0.0418	-0.0143 (inactive)	-0.753	-0.501	-1.51 (inactive)	0.437 (inactive)	-0.151 (inactive)
C#C[C@@H](CC)O[Si](C#Cc1ccc(Oc2ccccc2)cc1)(C(C)C)C(C)C	-0.543	-0.87 (inactive)	-0.613 (inactive)	-0.661 (inactive)	0.833 (inactive)	0.898 (inactive)	-0.568 (inactive)	-0.416 (inactive)	-1.1	-0.0562	0.0878 (inactive)	-0.102	-0.968	-0.279 (inactive)	0.169 (inactive)	-0.0725 (inactive)
[N-]=[N+]=NCc1ccccc1C[C@]1(C(=O)NCc2ccccc2)N=C(c2ccc(OCCCO)cc2)O[C@H]1c1ccccc1N=[N+]=[N-]	-0.269	0.316 (inactive)	-1.53 (inactive)	0.294 (inactive)	1.68 (inactive)	-0.204 (inactive)	0.82 (inactive)	-0.0271 (inactive)	-2.15	-0.22	-0.649 (inactive)	0.344	-2.52	0.378 (inactive)	-0.278 (inactive)	-0.2 (inactive)
O=C1O[C@@H](c2ccccc2)[C@@H](c2ccccc2)N2[C@@H](c3ccc(OCCO)cc3)[C@]3(C(=O)Nc4ccc(C#CCCO)cc43)[C@@H](C(=O)N3CCCCCCC3)[C@H]12	0.0125	-0.355 (inactive)	0.605 (inactive)	0.221 (inactive)	1.72 (inactive)	1.17 (inactive)	-0.515 (inactive)	0.543 (inactive)	1.55	0.733	2.93 (inactive)	0.883	-2.22	-12.2 (active)	-0.148 (inactive)	0.224 (inactive)
CCOC(=O)C[C@H]1[C@H](OC(=O)c2ccc(C(=O)c3ccccc3)cc2)[C@@H](NC(=O)c2ccc(-c3ccccc3)cc2)c2cc(OCCCO)ccc2N1C(=O)c1ccc2ccccc2n1	0.206	-1.1 (inactive)	0.38 (inactive)	-1.69 (inactive)	-0.0998 (inactive)	-0.0276 (inactive)	0.254 (inactive)	1.23 (inactive)	0.909	0.119	1.25 (inactive)	0.388	-1.04	-0.834 (inactive)	-0.916 (inactive)	-0.596 (inactive)
Cc1ccc(F)cc1S(=O)(=O)N[C@@H]1CCN(Cc2ccc(CC(C)C)cc2)C1	-0.367	-17.2 (active)	-0.653 (inactive)	-0.687 (inactive)	0.294 (inactive)	-14.5 (active)	-20.3 (active)	-17.4 (active)	-1.89	-0.106	-0.112 (inactive)	-0.583	-1.66	-4.52 (inactive)	-0.496 (inactive)	-0.724 (inactive)
Cc1ccc(S[C@]2(C(=O)O)CC(=O)N(Cc3ccccc3)[C@@H]2c2ccc(CO)cc2I)cc1	-0.201	-3.44 (inactive)	-2.14 (inactive)	-0.975 (inactive)	0.649 (inactive)	-1.44 (inactive)	-0.256 (inactive)	-0.246 (inactive)	-1.26	-0.287	0.233 (inactive)	0.564	-0.58	-2.92 (inactive)	-0.123 (inactive)	-0.134 (inactive)
C=C(COC)/C(=C/C[C@H](OC(=O)c1ccncc1)c1ccc(CO)o1)c1cc(C(=O)OC)ccc1OC	-0.0086	-0.154 (inactive)	-0.486 (inactive)	-1.02 (inactive)	1.11 (inactive)	-0.328 (inactive)	-0.268 (inactive)	0.0389 (inactive)	0.343	-0.168	-0.222 (inactive)	0.483	0.215	-5.06 (inactive)	-0.35 (inactive)	-0.437 (inactive)
NCCCCCNC(=O)[C@@H]1C[C@@H]2C(=O)N3CCC[C@H]3C(=O)N2[C@@H]1c1cccc(OCCO)c1	0.0359	-0.582 (inactive)	0.199 (inactive)	-0.801 (inactive)	-0.226 (inactive)	-0.914 (inactive)	0.0544 (inactive)	-0.109 (inactive)	-0.0506	0.522	0.536 (inactive)	-0.0496	0.398	-3.71 (inactive)	0.0592 (inactive)	0.182 (inactive)
CCOC(=O)C1=CC[C@H]2C(=O)N(CC)C(=O)[C@@H]12	0.507	1.31 (inactive)	0.293 (inactive)	0.467 (inactive)	0.0236 (inactive)	1.38 (inactive)	-0.0583 (inactive)	-0.196 (inactive)	0.667	-0.311	0.223 (inactive)	0.343	-0.239	-2.15 (inactive)	0.379 (inactive)	-0.0238 (inactive)
C=C(CCCC)C(=O)CC[C@@H](OC(C)=O)c1cccc(OCCO)c1	-0.749	-17.8 (active)	-1.01 (inactive)	-3.64 (inactive)	0.367 (inactive)	-19.2 (active)	-0.55 (inactive)	-0.528 (inactive)	-1.07	0.136	-0.0399 (inactive)	0.0194	-1.47	-3.72 (inactive)	0.163 (inactive)	0.0394 (inactive)
O=C1C[C@]2(c3ccc([N+](=O)[O-])cc3)C(=O)N(CCN3CCOCC3)c3cc(CO)ccc3[C@H]2N1CC12CC3CC(CC(C3)C1)C2	-0.0113	-0.0207 (inactive)	0.639 (inactive)	-6.92 (inactive)	0.277 (inactive)	-0.028 (inactive)	0.577 (inactive)	-0.0127 (inactive)	-0.391	0.476	0.288 (inactive)	-0.307	-0.226	-2.32 (inactive)	0.416 (inactive)	0.394 (inactive)
CN(C)CCCNC(=O)[C@@H]1c2ccccc2C(=O)N(Cc2ccccc2)[C@H]1c1ccc(CO)cc1	-0.309	0.0396 (inactive)	0.499 (inactive)	-0.303 (inactive)	-0.233 (inactive)	0.075 (inactive)	-0.0194 (inactive)	-0.136 (inactive)	0.791	-0.0926	0.0257 (inactive)	-0.32	0.0535	0.86 (inactive)	0.242 (inactive)	0.372 (inactive)
CC(C)=C1C(=O)C(c2ccccc2)=C2CN3C(=O)N(CCc4ccccc4)C(=O)[C@]3(Cc3ccc(F)cc3)[C@H]21	-1.22	0.255 (inactive)	-1.53 (inactive)	-0.0278 (inactive)	1.4 (inactive)	0.223 (inactive)	-0.933 (inactive)	-0.853 (inactive)	-0.942	-0.02	-0.391 (inactive)	-0.27	-0.418	-2.1 (inactive)	0.0852 (inactive)	0.314 (inactive)
COC(=O)[C@@H]1N=C(c2ccc(OCCCO)cc2)O[C@@H]1c1ccccc1N=[N+]=[N-]	1.92	-4.88 (inactive)	0.856 (inactive)	0.458 (inactive)	1.2 (inactive)	-0.82 (inactive)	2.09 (inactive)	0.995 (inactive)	0.0154	0.267	0.82 (inactive)	0.806	-1.43	-3.65 (inactive)	-0.292 (inactive)	-0.269 (inactive)
COCC1=C2[C@@H](CCc3ccccc3)OB(O)C[C@@H]2n2c(=O)n(-c3ccccc3)c(=O)n2C1	0.0883	-1.24 (inactive)	-0.177 (inactive)	0.653 (inactive)	0.248 (inactive)	-0.352 (inactive)	0.969 (inactive)	0.545 (inactive)	0.0549	0.698	-0.0712 (inactive)	0.835	1.25	-4.79 (inactive)	0.0264 (inactive)	-0.295 (inactive)
CC(C)C[C@@H]1NC(=O)[C@H]2C[C@@H](C(=O)O)[C@@H](c3ccc(O)cc3)N2C1=O	0.374	0.0437 (inactive)	0.816 (inactive)	0.425 (inactive)	-0.86 (inactive)	1.58 (inactive)	-0.139 (inactive)	-0.456 (inactive)	0.453	-0.125	0.0473 (inactive)	0.86	-0.251	-2.19 (inactive)	-0.523 (inactive)	-0.332 (inactive)
CN(C)c1ccc(C(O)C2C=CC3C(=O)N(c4ccccc4)C(=O)C3N2Nc2ccccc2F)cc1 (stereo not drawn)	-0.268	-1.77 (inactive)	-0.234 (inactive)	1.03 (inactive)	0.657 (inactive)	0.545 (inactive)	-0.853 (inactive)	-1.08 (inactive)	-1.02	0.24	0.324 (inactive)	0.265	-0.0341	-5.07 (inactive)	-0.0191 (inactive)	-0.817 (inactive)
